AC50 and outcome data for six molecules are collected here from PubChem BioAssay (EPA / NIEHS).

The source made the active and inactive calls. The calls were made as follows: active = hit-call score of the fitted dose curve at least 0.9, where 1 is the maximum; inactive = score below 0.9.

Read-out in experiment [1]: Interferon-gamma inducible Protein 10 (IP10), CXCL10 (gene 3627)
Put plainly: BSK_hDFCGF_IP10: BioMAP Diversity Plus: hDFCGF Assay for Interferon-gamma inducible Protein 10 (IP10) Biomarker Activity (AID 2283053). As to conditions: primary human foreskin fibroblasts; actives raise or lower the signal. The method in brief: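 Chemical-treated human skin fibroblasts (primary) were sampled at 24 h for IP-10 by ELISA. Both increases and decreases relative to DMSO were scored.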

Read-out in experiment [2]: Urokinase-type plasminogen activator receptor (uPAR), PLAUR (gene 5329)
Put plainly: BSK_CASM3C_uPAR: BioMAP Diversity Plus: CASM3C Assay for Urokinase-type plasminogen activator receptor (uPAR) Biomarker Activity (AID 2283054).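 Also: cell-surface uPAR protein level quantified by ELISA.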 Conditions: primary human coronary artery smooth muscle cells; actives raise or lower the signal.

Read-out in experiment [3]: Vascular cell adhesion molecule 1 (VCAM1), VCAM1 (gene 7412)
The experiment is described as follows: BSK_CASM3C_VCAM1: BioMAP Diversity Plus: CASM3C Assay for Vascular cell adhesion molecule 1 (VCAM1) Biomarker Activity (AID 2283055).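 Also: VCAM-1 protein level quantified by ELISA on the cells.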 Conditions: primary human coronary artery smooth muscle cells; actives raise or lower the signal.

Read-out in experiment [4]: Epidermal growth factor receptor (EGFR), EGFR (gene 1956)
Put plainly: BSK_hDFCGF_EGFR: BioMAP Diversity Plus: hDFCGF Assay for Epidermal growth factor receptor (EGFR) Biomarker Activity (AID 2283057). As to conditions: primary human foreskin fibroblasts; actives raise or lower the signal. The essentials: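 Cell-based multiplexed assay in primary human foreskin fibroblasts. EGFR is read by ELISA 24 h after treatment and compared with DMSO controls.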

Read-out in experiment [5]: Interleukin-8 (IL8), CXCL8 (gene 3576)
Put plainly: BSK_hDFCGF_IL8: BioMAP Diversity Plus: hDFCGF Assay for Interleukin-8 (IL8) Biomarker Activity (AID 2283058). Conditions: primary human foreskin fibroblasts; actives raise or lower the signal. The method in brief: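 hDFCGF human dermal fibroblasts; 24 h chemical exposure; IL-8 by ELISA; bidirectional curve fit vs DMSO baseline; gain or loss of signal scored.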

Experiment [6] is described as follows: BSK_hDFCGF_Proliferation: Cell Proliferation Assessment in the BioMAP Diversity Plus: hDFCGF Assay (AID 2283059).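 Also: curves fitted for both rise and fall of signal versus DMSO baseline.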 As to conditions: primary human foreskin fibroblasts. The essentials: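 Total protein read at 560 nm after 0.1% SRB staining of TCA-fixed human skin fibroblasts, […]. Activity is fitted in both directions relative to DMSO as baseline.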

Read-out in experiment [7]: Macrophage colony-stimulating factor (MCSF), CSF1 (gene 1435)
Put plainly: BSK_hDFCGF_MCSF: BioMAP Diversity Plus: hDFCGF Assay for Macrophage colony-stimulating factor (MCSF) Biomarker Activity (AID 2283060). Conditions: primary human foreskin fibroblasts; actives raise or lower the signal. The essentials: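 Human foreskin primary fibroblasts were treated with test chemical for 24 h, and M-CSF was then measured by ELISA. Data were fitted bidirectionally against DMSO as the negative control and activity baseline.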

The nature of experiment [8]: BSK_hDFCGF_SRB: Viability Assessment in the BioMAP Diversity Plus: hDFCGF Assay (AID 2283061).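 Also: cells exposed to compound for 24 h before the read.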 Conditions: primary human foreskin fibroblasts. The method in brief: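 Human foreskin primary fibroblasts were treated with compound and assessed 24 h after dosing. Total protein was measured by sulforhodamine B staining (0.1% SRB after 10% TCA fixation, 560 nm read) as a cytotoxicity marker, with bidirectional fitting against DMSO baseline.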

Read-out in experiment [9]: TIMP metallopeptidase inhibitor 1 (TIMP1), TIMP1 (gene 7076)
The experiment is described as follows: BSK_hDFCGF_TIMP1: BioMAP Diversity Plus: hDFCGF Assay for TIMP metallopeptidase inhibitor 1 (TIMP1) Biomarker Activity (AID 2283062). As to conditions: primary human foreskin fibroblasts; actives raise or lower the signal. The essentials: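 Primary human foreskin fibroblasts in the hDFCGF system were dosed with compound for 24 h, then TIMP-1 was measured by ELISA. Activity was fitted bidirectionally relative to DMSO control; parallel SRB staining assessed cytotoxicity.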

Read-out in experiment [10]: Monokine induced gamma interferon (MIG), CXCL9 (gene 4283)
The experiment is described as follows: BSK_hDFCGF_MIG: BioMAP Diversity Plus: hDFCGF Assay for Monokine induced gamma interferon (MIG) Biomarker Activity (AID 2283063). As to conditions: primary human foreskin fibroblasts; actives raise or lower the signal. The essentials:
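ELISA read-out of MIG from primary human dermal fibroblasts 24 h post-dosing. Gain or loss of signal fitted bidirectionally, DMSO as baseline.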

Read-out in experiment [11]: Matrix Metallopeptidase 1 (MMP1), MMP1 (gene 4312)
The experiment is described as follows: BSK_hDFCGF_MMP1: BioMAP Diversity Plus: hDFCGF Assay for Matrix Metallopeptidase 1 (MMP1) Biomarker Activity (AID 2283064). As to conditions: primary human foreskin fibroblasts; actives raise or lower the signal. The essentials:
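MMP1 levels quantified by ELISA 24 h after dosing human dermal fibroblast cultures, with parallel SRB total-protein staining for overt cytotoxicity. Data fitted in both directions against DMSO baseline.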

Read-out in experiment [12]: Vascular cell adhesion molecule 1 (VCAM1), VCAM1 (gene 7412)
The experiment is described as follows: BSK_hDFCGF_VCAM1: BioMAP Diversity Plus: hDFCGF Assay for Vascular cell adhesion molecule 1 (VCAM1) Biomarker Activity (AID 2283065).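 As to AC50: VCAM-1 protein level quantified by ELISA after 24 h chemical exposure.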 As to conditions: primary human foreskin fibroblasts; actives raise or lower the signal. The essentials:
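Primary human foreskin fibroblasts (hDFCGF system) were dosed with chemical and VCAM-1 was measured by ELISA 24 h later. Bidirectional curve fitting used DMSO as negative control and activity baseline.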

Read-out in experiment [13]: Plasminogen activator inhibitor-1 (PAI1), SERPINE1 (gene 5054)
The experiment is described as follows: BSK_hDFCGF_PAI1: BioMAP Diversity Plus: hDFCGF Assay for Plasminogen activator inhibitor-1 (PAI1) Biomarker Activity (AID 2283066). As to conditions: primary human foreskin fibroblasts; actives raise or lower the signal. The method in brief:
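Human skin fibroblast cultures receive chemical for 24 h before PAI-1 is measured by ELISA; signal changes are fitted bidirectionally against DMSO-treated wells.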

Read-out in experiment [14]: Intercellular Adhesion Molecule 1 (ICAM1), ICAM1 (gene 3383)
Put plainly: BSK_KF3CT_ICAM1: BioMAP Diversity Plus: KF3CT Assay for Intercellular Adhesion Molecule 1 (ICAM1) Biomarker Activity (AID 2283067). As to conditions: primary human keratinocytes with fibroblasts; actives raise or lower the signal. The method in brief: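 Human keratinocyte plus foreskin fibroblast primary co-culture was exposed to chemical for 24 h. ICAM-1 was then quantified by ELISA, and the data were fit bidirectionally against DMSO as the negative control and baseline.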

The nature of experiment [15]: BSK_KF3CT_SRB: Viability Assessment in the BioMAP Diversity Plus: KF3CT Assay (AID 2283069). Conditions: primary human keratinocytes with fibroblasts. The essentials: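 Cytotoxicity was gauged by SRB staining (0.1% SRB, 10% TCA fixation, 560 nm) of parallel cultures at 24 h. The cells were primary human skin keratinocytes co-cultured with fibroblasts, and activity was fitted in both directions against DMSO.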

Read-out in experiment [16]: Interleukin-1 alpha (IL1a), IL1A (gene 3552)
Put plainly: BSK_KF3CT_IL1a: BioMAP Diversity Plus: KF3CT Assay for Interleukin-1 alpha (IL1a) Biomarker Activity (AID 2283070). As to conditions: primary human keratinocytes with fibroblasts; actives raise or lower the signal. The essentials:
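IL-1a was detected by ELISA 24 h after chemical treatment of a co-culture of human skin keratinocytes and foreskin fibroblasts. Gain or loss of signal was fitted against the DMSO baseline.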

Read-out in experiment [17]: TIMP metallopeptidase inhibitor 2 (TIMP2), TIMP2 (gene 7077)
The experiment is described as follows: BSK_KF3CT_TIMP2: BioMAP Diversity Plus: KF3CT Assay for TIMP metallopeptidase inhibitor 2 (TIMP2) Biomarker Activity (AID 2283071). As to conditions: primary human keratinocytes with fibroblasts; actives raise or lower the signal. The method in brief: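 Measurements come from ELISA detection of TIMP-2 at 24 hours in a dosed human keratinocyte and foreskin fibroblast co-culture. DMSO serves as negative control and baseline.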

Read-out in experiment [18]: Transforming growth factor beta 1 (TGFb1), TGFB1 (gene 7040)
The experiment is described as follows: BSK_KF3CT_TGFb1: BioMAP Diversity Plus: KF3CT Assay for Transforming growth factor beta 1 (TGFb1) Biomarker Activity (AID 2283072). Conditions: primary human keratinocytes with fibroblasts; actives raise or lower the signal. The method in brief: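 TGF-b1 ELISA on a 24 h dosed co-culture of human keratinocytes and foreskin fibroblasts; cytotoxicity tracked in parallel cultures by SRB staining.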

Read-out in experiment [19]: Interferon-gamma inducible Protein 10 (IP10), CXCL10 (gene 3627)
Put plainly: BSK_KF3CT_IP10: BioMAP Diversity Plus: KF3CT Assay for Interferon-gamma inducible Protein 10 (IP10) Biomarker Activity (AID 2283068). As to conditions: primary human keratinocytes with fibroblasts; actives raise or lower the signal. The method in brief:
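Human keratinocyte plus foreskin fibroblast primary co-culture exposed to test chemical for 24 h; IP-10 measured by ELISA. Concentration-response fitted bidirectionally against DMSO control as baseline.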

As a reminder, the AC50 is the concentration giving half of the maximal activity seen.

As for `Nc1cccc2c(N)cccc12`, the AC50 in [1] was 29.1 µM (active); in [6], 5.91 µM (active); in [7], 12.9 µM (active); in experiment [10] it was 16.3 µM (active); in experiment [12], 6.83 µM (active). Besides, the result in experiment [2], in experiment [3], in experiment [4], in experiment [5], in experiment [8] and in experiment [9] was inactive. In addition, the result in experiment [11], in [13], in [14], in experiment [15], in experiment [16] and in [17] was inactive. Besides, the outcome in experiment [18] was inactive.
As for `OC1CCC(C2CCCCC2)CC1` (stereo unspecified), the outcome in experiment [1], in experiment [2], in [3], in experiment [4], in [5] and in experiment [6] was inactive. Moreover, the outcome in experiment [7], in experiment [8], in [9], in experiment [10], in experiment [11] and in experiment [12] was inactive. In addition, the result in experiment [13], in experiment [14], in [15], in experiment [16], in [17] and in experiment [18] was inactive.
Consider `NCC(F)(F)C(F)(F)C(F)(F)C(F)(F)C(F)(F)C(F)(F)C(F)(F)F`, for which the result in experiment [1], in [2], in experiment [3], in [4], in experiment [5] and in [6] was inactive. The outcome in experiment [7], in experiment [8], in experiment [9], in [10], in experiment [11] and in experiment [12] was inactive. Besides, the result in [13], in experiment [14], in experiment [15], in experiment [16] and in experiment [17] was inactive.
In the case of `CCCCCCCCCCCCCCCS(=O)(=O)Oc1ccccc1`, the outcome in experiment [1], in experiment [2], in experiment [3], in experiment [4], in [5] and in [6] was inactive. Further, the result in experiment [7], in experiment [8], in experiment [9], in experiment [10], in experiment [11] and in experiment [12] was inactive. Further, the outcome in experiment [13], in experiment [14], in experiment [19], in [15], in experiment [16] and in [17] was inactive. For the same molecule, the result in experiment [18] was inactive.
Take `c1ccc2c(c1)ccc1ccccc12`: the outcome in experiment [1], in [2], in experiment [3], in experiment [4], in experiment [5] and in experiment [6] was inactive. The result in experiment [7], in [8], in [10], in [11], in experiment [12] and in [13] was inactive. Also, the outcome in experiment [14], in experiment [15], in experiment [16], in experiment [17] and in experiment [18] was inactive.
Consider `CCCCC(CC)COC(=O)CCCCC(=O)OCC(CC)CCCC` (stereo unspecified), for which the outcome in experiment [1], in [2], in experiment [3], in [4], in experiment [5] and in experiment [6] was inactive. Moreover, the outcome in experiment [7], in experiment [8], in [10], in experiment [11], in experiment [12] and in experiment [13] was inactive. Also, the outcome in experiment [14], in experiment [15], in experiment [16], in experiment [17] and in experiment [18] was inactive.
